Consider five compounds from PubChem BioAssay (EPA / NIEHS).

Molecules are shown by their SMILES. The source made the active and inactive calls. How the source made its calls: active means hit-call score of the fitted dose curve at least 0.9, where 1 is the maximum; inactive means score below 0.9.

Read-out in assay [1]: Tissue Factor, F3 (gene 2152)
Put plainly: BSK_CASM3C_TissueFactor: BioMAP Diversity Plus: CASM3C Assay for Tissue Factor Biomarker Activity (AID 2283052).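 Further: cell surface tissue factor protein level read by ELISA.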 Conditions: primary human coronary artery smooth muscle cells; actives raise or lower the signal.

Read-out in assay [2]: Interferon-gamma inducible Protein 10 (IP10), CXCL10 (gene 3627)
The assay is described as follows: BSK_hDFCGF_IP10: BioMAP Diversity Plus: hDFCGF Assay for Interferon-gamma inducible Protein 10 (IP10) Biomarker Activity (AID 2283053). As to conditions: primary human foreskin fibroblasts; actives raise or lower the signal. The method, boiled down:
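Primary foreskin fibroblasts, human; 24 h compound exposure; IP-10 by ELISA; bidirectional fit vs DMSO.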

Read-out in assay [3]: Urokinase-type plasminogen activator receptor (uPAR), PLAUR (gene 5329)
Put plainly: BSK_CASM3C_uPAR: BioMAP Diversity Plus: CASM3C Assay for Urokinase-type plasminogen activator receptor (uPAR) Biomarker Activity (AID 2283054).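 Further: cell-surface uPAR protein level quantified by ELISA.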 Conditions: primary human coronary artery smooth muscle cells; actives raise or lower the signal.

Read-out in assay [4]: Vascular cell adhesion molecule 1 (VCAM1), VCAM1 (gene 7412)
Put plainly: BSK_CASM3C_VCAM1: BioMAP Diversity Plus: CASM3C Assay for Vascular cell adhesion molecule 1 (VCAM1) Biomarker Activity (AID 2283055).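 Further: VCAM-1 protein level quantified by ELISA on the cells.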 Conditions: primary human coronary artery smooth muscle cells; actives raise or lower the signal.

Read-out in assay [5]: Collagen III, COL3A1 (gene 1281)
Put plainly: BSK_hDFCGF_CollagenIII: BioMAP Diversity Plus: hDFCGF Assay for Collagen III Biomarker Activity (AID 2283056). As to conditions: primary human foreskin fibroblasts; actives raise or lower the signal. The method, boiled down:
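hDFCGF primary human dermal fibroblasts; 24 h chemical exposure; collagen III by ELISA; bidirectional curve fit vs DMSO baseline (gain or loss of signal).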

Read-out in assay [6]: Epidermal growth factor receptor (EGFR), EGFR (gene 1956)
Put plainly: BSK_hDFCGF_EGFR: BioMAP Diversity Plus: hDFCGF Assay for Epidermal growth factor receptor (EGFR) Biomarker Activity (AID 2283057). As to conditions: primary human foreskin fibroblasts; actives raise or lower the signal. In short, it runs like this: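 hDFCGF system, primary human foreskin fibroblasts; compound 24 h; EGFR measured by ELISA; DMSO = negative control/baseline; bidirectional fitting.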

Read-out in assay [7]: Interleukin-8 (IL8), CXCL8 (gene 3576)
The assay is described as follows: BSK_hDFCGF_IL8: BioMAP Diversity Plus: hDFCGF Assay for Interleukin-8 (IL8) Biomarker Activity (AID 2283058). As to conditions: primary human foreskin fibroblasts; actives raise or lower the signal. The method, boiled down: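 ELISA read-out of IL-8 from primary human foreskin fibroblast cultures taken 24 h after dosing; values are bidirectional fits relative to DMSO vehicle.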

Assay [8] in a line: BSK_hDFCGF_Proliferation: Cell Proliferation Assessment in the BioMAP Diversity Plus: hDFCGF Assay (AID 2283059).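 Further: curves fitted for both rise and fall of signal versus DMSO baseline.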 As to conditions: primary human foreskin fibroblasts. The method, boiled down:
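This proliferation readout used SRB total-protein staining of human foreskin fibroblasts […], normalized to DMSO with bidirectional curve fitting.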

Read-out in assay [9]: Macrophage colony-stimulating factor (MCSF), CSF1 (gene 1435)
The assay is described as follows: BSK_hDFCGF_MCSF: BioMAP Diversity Plus: hDFCGF Assay for Macrophage colony-stimulating factor (MCSF) Biomarker Activity (AID 2283060). Conditions: primary human foreskin fibroblasts; actives raise or lower the signal. In short, it runs like this:
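ELISA read-out of M-CSF in human dermal foreskin fibroblast cultures, 24 h after chemical dosing; gain or loss of signal fitted bidirectionally relative to DMSO baseline.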

Assay [10] is described as follows: BSK_hDFCGF_SRB: Viability Assessment in the BioMAP Diversity Plus: hDFCGF Assay (AID 2283061).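 Further: cells exposed to compound for 24 h before the read.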 As to conditions: primary human foreskin fibroblasts. In short, it runs like this:
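Primary human foreskin fibroblasts; 24 h post-dose; fixed 10% TCA, stained 0.1% SRB, A560 read; total protein as overt cytotoxicity measure; curves fit bidirectionally vs DMSO control.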

Read-out in assay [11]: TIMP metallopeptidase inhibitor 1 (TIMP1), TIMP1 (gene 7076)
The assay is described as follows: BSK_hDFCGF_TIMP1: BioMAP Diversity Plus: hDFCGF Assay for TIMP metallopeptidase inhibitor 1 (TIMP1) Biomarker Activity (AID 2283062). As to conditions: primary human foreskin fibroblasts; actives raise or lower the signal. The method, boiled down:
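ELISA readout of TIMP-1 from human dermal foreskin fibroblast cultures 24 h post-dosing. Curves were fitted in both directions against DMSO baseline, with SRB total-protein staining in parallel cultures as a cytotoxicity check.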

Read-out in assay [12]: Monokine induced gamma interferon (MIG), CXCL9 (gene 4283)
The assay is described as follows: BSK_hDFCGF_MIG: BioMAP Diversity Plus: hDFCGF Assay for Monokine induced gamma interferon (MIG) Biomarker Activity (AID 2283063). As to conditions: primary human foreskin fibroblasts; actives raise or lower the signal. In short, it runs like this:
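Fibroblasts (human foreskin, primary) dosed, 24 h, MIG by ELISA; fit bidirectional vs DMSO.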

Read-out in assay [13]: Matrix Metallopeptidase 1 (MMP1), MMP1 (gene 4312)
Put plainly: BSK_hDFCGF_MMP1: BioMAP Diversity Plus: hDFCGF Assay for Matrix Metallopeptidase 1 (MMP1) Biomarker Activity (AID 2283064). As to conditions: primary human foreskin fibroblasts; actives raise or lower the signal. In short, it runs like this: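 Primary human foreskin fibroblasts in the hDFCGF system were dosed with test chemical, and MMP1 was measured by ELISA 24 h later. Values come from bidirectional curve fitting against the DMSO baseline.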

Read-out in assay [14]: Vascular cell adhesion molecule 1 (VCAM1), VCAM1 (gene 7412)
The assay is described as follows: BSK_hDFCGF_VCAM1: BioMAP Diversity Plus: hDFCGF Assay for Vascular cell adhesion molecule 1 (VCAM1) Biomarker Activity (AID 2283065).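 On AC50: VCAM-1 protein level quantified by ELISA after 24 h chemical exposure.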 As to conditions: primary human foreskin fibroblasts; actives raise or lower the signal. In short, it runs like this:
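ELISA read-out of VCAM-1 on human skin fibroblasts, 24 h post-dose; gain or loss of signal fitted bidirectionally against DMSO baseline.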

Read-out in assay [15]: Plasminogen activator inhibitor-1 (PAI1), SERPINE1 (gene 5054)
The assay is described as follows: BSK_hDFCGF_PAI1: BioMAP Diversity Plus: hDFCGF Assay for Plasminogen activator inhibitor-1 (PAI1) Biomarker Activity (AID 2283066). Conditions: primary human foreskin fibroblasts; actives raise or lower the signal. The method, boiled down: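 Primary dermal fibroblasts (human foreskin), hDFCGF system; compound 24 h; PAI-1 by ELISA; bidirectional fit vs DMSO control.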

Read-out in assay [16]: Interferon-gamma inducible Protein 10 (IP10), CXCL10 (gene 3627)
Put plainly: BSK_KF3CT_IP10: BioMAP Diversity Plus: KF3CT Assay for Interferon-gamma inducible Protein 10 (IP10) Biomarker Activity (AID 2283068). As to conditions: primary human keratinocytes with fibroblasts; actives raise or lower the signal. In short, it runs like this:
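Signal is secreted/surface IP-10 by ELISA in a human primary skin co-culture of keratinocytes and foreskin fibroblasts, taken 24 h post-dosing; DMSO served as negative control.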

Assay [17] can be described thus: BSK_KF3CT_SRB: Viability Assessment in the BioMAP Diversity Plus: KF3CT Assay (AID 2283069).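 Further: total protein by sulforhodamine B staining as a cytotoxicity measure; read 24 h after compound addition.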 As to conditions: primary human keratinocytes with fibroblasts. The method, boiled down: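 Human primary keratinocyte plus foreskin fibroblast co-culture exposed to chemicals for 24 h. Total protein measured by 0.1% sulforhodamine B staining after 10% TCA fixation, read at 560 nm; bidirectional fitting versus DMSO baseline.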

Read-out in assay [18]: Interleukin-1 alpha (IL1a), IL1A (gene 3552)
Put plainly: BSK_KF3CT_IL1a: BioMAP Diversity Plus: KF3CT Assay for Interleukin-1 alpha (IL1a) Biomarker Activity (AID 2283070). Conditions: primary human keratinocytes with fibroblasts; actives raise or lower the signal. In short, it runs like this: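 Human keratinocyte plus foreskin fibroblast primary co-culture, sampled 24 h after chemical dosing. IL-1a measured by ELISA; responses fitted bidirectionally against DMSO baseline (negative control), so gain or loss of signal both count.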

Read-out in assay [19]: TIMP metallopeptidase inhibitor 2 (TIMP2), TIMP2 (gene 7077)
Put plainly: BSK_KF3CT_TIMP2: BioMAP Diversity Plus: KF3CT Assay for TIMP metallopeptidase inhibitor 2 (TIMP2) Biomarker Activity (AID 2283071). Conditions: primary human keratinocytes with fibroblasts; actives raise or lower the signal. In short, it runs like this: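 Cells: human keratinocytes co-cultured with foreskin fibroblasts. Treat with chemical, 24 h. Measure TIMP-2 by ELISA; fit curves bidirectionally vs DMSO baseline.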

As for `C=CCc1ccc2c(c1)OCO2`, the result in assay [1], in assay [2], in assay [3], in assay [4], in assay [5] and in assay [6] was inactive. Besides, the outcome in assay [7], in [8], in assay [9], in assay [10], in [11] and in assay [12] was inactive. Moreover, the outcome in [13], in assay [14], in assay [15], in assay [16], in assay [17] and in assay [18] was inactive. Further, the result in assay [19] was inactive.

For the compound `ClC1=C(Cl)[C@]2(Cl)[C@H]3[C@H]([C@@H]4C=C[C@H]3C4)[C@@]1(Cl)C2(Cl)Cl`, the result in assay [1] and in assay [6] was inactive. In addition, the AC50 was 19.3 µM (active) in assay [2]; 32 µM (active) in assay [3]; 38.9 µM (active) in assay [4]; 13.7 µM (active) in [5]; 31.3 µM (active) in assay [7]; 5.71 µM (active) in [8]. The AC50 in assay [9] was 16.3 µM (active); in [10], 10.3 µM (active); in assay [12], 16.4 µM (active); in assay [13], 29.9 µM (active); in assay [14], 10.1 µM (active); in [15], 10.7 µM (active). Moreover, the AC50 in assay [16] is 14.5 µM (active); in [17], 30.6 µM (active); in assay [19], 20 µM (active).

On to `CC(C)(C)OOC(C)(C)CCC(C)(C)OOC(C)(C)C`, for which the result in assay [1], in [2], in assay [3], in assay [4], in assay [5] and in [6] was inactive. Also, the outcome in [7], in assay [9], in assay [10], in assay [11], in assay [12] and in [13] was inactive. The result in assay [14], in assay [15], in assay [16], in assay [17], in assay [18] and in [19] was inactive. In [8], the AC50 was 31.3 µM (active).

Take `O=[N+]([O-])c1ccc(Oc2ccc(Cl)cc2Cl)cc1`: the outcome in assay [1], in assay [3], in [4], in assay [6], in assay [7] and in assay [10] was inactive. For the same compound, the result in assay [11], in [12], in assay [15], in assay [16], in assay [17] and in assay [18] was inactive. In assay [19], the result was inactive. The AC50 in [2] was 20 µM (active); in assay [5], 12.1 µM (active); in assay [8], 20 µM (active); in [9], 13.1 µM (active); in assay [13], 10.2 µM (active); in assay [14], 13.5 µM (active).

On to `Cc1cc(N=Nc2ccccc2C)ccc1N`, for which the result in assay [1], in assay [3], in [4], in assay [6], in assay [7] and in assay [11] was inactive. For the same compound, the outcome in assay [13] was inactive. Besides, the AC50 in [2] was 29.9 µM (active); in assay [5], 20 µM (active); in assay [8], 9.37 µM (active); in [9] it was 28.3 µM (active); in assay [10], 34.5 µM (active); in assay [12], 33.4 µM (active). Also, the half-maximal activity concentration (AC50) in assay [14] is 23.5 µM (active); in assay [15] it was 32.1 µM (active); in assay [16], 33.7 µM (active); in assay [17], 29.9 µM (active); in [18], 37.9 µM (active); in [19] it was 20 µM (active).
